This excerpt belongs to a sample that is enriched for hits.
KDM4E inh: inhibitors of human JMJD2E histone demethylase; B2RXH2; 230,000 compounds, 1.6% hits; JMJD2E catalytic domain, FDH-coupled NADH fluorescence (FDH is formaldehyde dehydrogenase); Potency, µM (highest dose often 57.1 µM), for the others: at the highest dose activity change, negative = inhibition, actives largely listed as inhibitors; active = well fitted inhibition curve with a large enough effect, not every such curve was filed as active; inconclusive = small, poorly fitted or top-dose-only effect, or another doubt; inactive = no such curve, though single readings can be large or run the other way;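 note: 0% = wells with enzyme and -100% = buffer wells without enzyme; nearly all actives have a fitted effect of over 50% in size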
Target sequence (B2RXH2 1-337 limits assumed): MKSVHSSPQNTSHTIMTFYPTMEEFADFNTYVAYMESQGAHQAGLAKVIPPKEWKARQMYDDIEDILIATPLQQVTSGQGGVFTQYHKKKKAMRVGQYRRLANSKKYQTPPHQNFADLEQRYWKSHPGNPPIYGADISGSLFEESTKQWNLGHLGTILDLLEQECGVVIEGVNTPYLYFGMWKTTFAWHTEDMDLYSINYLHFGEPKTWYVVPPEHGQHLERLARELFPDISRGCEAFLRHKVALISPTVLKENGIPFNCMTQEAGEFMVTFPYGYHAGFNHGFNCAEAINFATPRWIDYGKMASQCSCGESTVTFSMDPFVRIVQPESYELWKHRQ
TDP1 inh: inhibitors of human tyrosyl-DNA phosphodiesterase TDP1; 350,000 compounds, 0.28% hits; Q9NUW8; recombinant TDP1, AlphaScreen DNA substrate cleavage; Potency, µM (series often up to 130 µM), for the others: at the top dose activity change, negative = inhibition, actives largely listed as inhibitors; note: nearly all actives have a fitted effect of over 40% in size
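Here, a 5' biotin and 3' phosphotyrosine-FITC DNA oligonucleotide reports Tdp1 activity: intact substrate bridges AlphaScreen beads, while cleavage leaves a 3' phosphate and drops signal. All incubations at room temperature.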
L3MBTL1 inh: blocks human L3MBTL1. Q9Y468. AlphaScreen L3MBTL1–H3K9me1 peptide binding. Potency, µM (titrated, usually from 57.1 µM), for inactives: at the highest dose activity, negative = inhibition, usual class: inhibitors. 230,000 compounds, 0.66% hits. AID 485360; note: nearly all actives have a fitted effect of over 60% in size
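First, the protein-peptide complex forms for 30 min at room temperature (L3MBTL1 50 nM, biotinylated H3K9me1 peptide 75 nM). Next, compounds are pin-transferred and incubated 30 min. Finally, AlphaScreen beads are added and read after 30 min.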
RECQ1 inh-1: inhibitors of human RECQ1 DNA helicase | P46063 | RECQ1 DNA unwinding, red fluorescence kinetic read | Potency, µM (top dose mostly 57.3 µM), without a hit: at the highest dose activity, negative = inhibition, hits mostly inhibitors | 240,000 compounds, 0.54% hits | AID 2549;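 note: plate controls were vehicle for no effect and no enzyme for full effect; nearly all actives have a fitted effect of over 30% in size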
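50 nM RECQ1T1 preincubated 15 min with compound in Tris pH 8.0 buffer with MgCl2, DTT, Tween-20 and 2.5 ug/ml poly(dI-dC); started with 200 nM TAMRA/BHQ-2 forked duplex and 2 mM ATP. Unwinding read as fluorescence (525/598 nm), two reads 2 h apart.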
BLM helicase inh: inhibitors of human Bloom syndrome helicase BLM; P54132; recombinant BLM DNA unwinding, fluorescence dequenching; Potency, µM (top dose mostly 56.1 µM), for inactives: at the highest dose activity change, negative = inhibition, hits mostly inhibitors; 350,000 compounds, 0.2% hits;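 note: plate controls were vehicle for no effect and no enzyme for full effect; nearly all actives have a fitted effect of over 35% in size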
APEX1 inh: inhibitors of human APE1 endonuclease. Potency, µM (top dose mostly 65.8 µM), without a hit: top-dose activity change, negative = inhibition, most hits filed as inhibitors. recombinant APE1, TAMRA/BHQ-2 abasic DNA cleavage fluorescence. 350,000 compounds, 0.35% hits. P27695;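 note: plate controls were vehicle for no effect and reference inhibitor for full effect; nearly all actives have a fitted effect of over 55% in size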
Target sequence (P27695 whole entry, looked up): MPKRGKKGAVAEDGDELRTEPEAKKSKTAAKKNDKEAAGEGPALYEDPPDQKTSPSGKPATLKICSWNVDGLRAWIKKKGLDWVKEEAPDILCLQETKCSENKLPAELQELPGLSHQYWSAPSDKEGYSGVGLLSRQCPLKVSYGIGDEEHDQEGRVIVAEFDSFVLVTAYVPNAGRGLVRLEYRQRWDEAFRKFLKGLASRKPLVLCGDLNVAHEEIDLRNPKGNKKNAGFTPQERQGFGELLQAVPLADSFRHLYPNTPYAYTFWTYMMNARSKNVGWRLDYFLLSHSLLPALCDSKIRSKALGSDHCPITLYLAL
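Step 1: APE1 (0.75 nM) with compound, 15 min RT. Step 2: add 50 nM fluorophore/quencher THF duplex. Step 3: three fluorescence reads 60 s apart (525/598 nm); read 3 minus read 1 = reaction progress.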
RECQ1 conf: confirmation of human RECQ1 helicase inhibitors | shares compounds with RECQ1 inh-1 | RECQ1 helicase DNA unwinding, fluorescence | Potency, µM (top dose mostly 229 µM), for inactives: top-dose activity change, negative = inhibition, most hits filed as inhibitors | 610 compounds, 28% hits; note: nearly all actives have a fitted effect of over 45% in size
RECQ1 ADP FP: displaces ADP in a fluorescence polarization counter-screen for RECQ1 hits | shares compounds with RECQ1 inh-1 | ADP fluorescence polarization displacement counterscreen | Potency, µM (doses to about 228 µM), without a hit: at the highest dose activity change, negative = inhibition, actives largely listed as inhibitors | 530 compounds, 27% hits | AID 2711; note: nearly all actives have a fitted effect of over 45% in size
RECQ1 inh-2: RECQ1 helicase inhibition confirmed, round 2; 1,100 compounds, 15% hits; Potency, µM (series often up to 119 µM), inactives show at the top dose activity, negative = inhibition, usual class: inhibitors; shares compounds with RECQ1 inh-1; recombinant RECQ1 DNA unwinding, red fluorescence; note: nearly all actives have a fitted effect of over 50% in size
Numbers without * were called inactive; i = inactive; ? = inconclusive; · = not tested or not shown; [ ] = dose if it differs, or a comment. Unless noted, calls come from the whole dose curve; as a rule, active = well fitted curve in the direction sought with a large enough effect; inconclusive = small, poorly fitted or top-dose-only effect, or another doubt; inactive = no such curve, though single readings can be large; an effect the other way counts as inactive or inconclusive. Unless noted, % is set by controls: 0 for no effect and ±100 for the full control effect; potency is the fitted concentration of half-maximal effect.

SMILES	KDM4E inh	TDP1 inh	L3MBTL1 inh	RECQ1 inh-1	BLM helicase inh	APEX1 inh	RECQ1 inh-2	others
C=CCn1c(SCC(=O)c2ccc(O)c(O)c2)nnc1-c1cccc(C)c1	·	0%	?	·	·	-6%	·
Cc1c(N2C(=O)CS/C2=N\N=C\c2ccc(Cl)cc2)c(=O)n(-c2ccccc2)n1C	9%	2%	-3%	i	1%	2%	·
CCN(CC)S(=O)(=O)c1ccc(N2CCOCC2)c(NC(=O)c2ccc3ccccc3c2)c1	?	2%	-4%	-3%	-1%	-4%	·
Oc1ccccc1-c1nnc(SCCN2CCOCC2)n1Cc1ccccc1	?	0%	-10%	1.6µM*	0%	-1%	?	RECQ1 conf=8%[114 µM];RECQ1 ADP FP=-10%[91.9 µM]
O=C(N/N=C/c1ccccc1O)c1ccncc1	·	14%	?	·	1%	2%	·
Cc1ccc(S(=O)(=O)c2cc3c(=O)n4ccccc4nc3n(Cc3ccco3)c2=N)cc1	?	4%	-18%[11.4 µM]	14µM*	-5%	?	?
CCCSC1=N/C(=C\c2ccc([N+](=O)[O-])o2)C(=O)S1	?	?	?	13µM*	4%	22µM*	?	RECQ1 conf=-5%[114 µM]
CC(=O)c1ccc(O)c(CSc2nncn2C)c1	?	1%	-1%	-4%	1%	-1%	·
Cc1c(F)cccc1Cn1cnc2c(cnn2C(C)(C)C)c1=O	·	·	·	·	·	-8%	·
O=C1c2nc3cc(-c4ccco4)[nH]n3c(=O)c2CN1Cc1ccccc1	?	·	?	11µM*	?	-4%	-10%	RECQ1 conf=?;RECQ1 ADP FP=63µM*
CCCCN(CC)CCNC(=O)c1c(C)oc2ncnc(N3CCOCC3)c12	·	-8%	·	·	2%	·	·
CN(C)c1ccc(C(O)P(=O)(OCc2ccccc2)c2ccc(N(C)C)cc2)cc1 (centres undefined)	-17%	8%	-1%	3%	-4%	18%	·
C[C@H](NC(=O)c1nc[nH]c1C(=O)N[C@@H](Cc1ccccc1)C(=O)OCc1ccccc1)c1ccccc1	16%	12%	-12%	40µM*	-15%	-7%	-24%
CCCCn1c(Nc2ccccc2)nc2ccccc21	0%	5%	·	-6%	-3%	6%	·
Oc1ccc(C2CNCCc3c2cc(O)c(O)c3Cl)cc1 (centres undefined)	?	-4%[56.1 µM]	-5%	22µM*	-21%	-4%	·	RECQ1 conf=?;RECQ1 ADP FP=45µM*
CCCCNC(=O)c1ccc2nc(-c3cccs3)c(-c3cccs3)nc2c1	·	0%	·	·	·	·	·
Cc1ccccc1C(=O)NCC(=O)OC(C(=O)Nc1cc(C(F)(F)F)ccc1Cl)c1ccccc1 (centres undefined)	·	-3%	·	·	·	·	·
Cc1cccc(NC(=O)CN2C(=O)N/C(=C/c3cc(C)n(C(C)C)c3C)C2=O)c1	?	8%	·	-13%	-5%	-1%	·
CC1CCCN(C(=S)SCC(=O)c2cc(Br)cc(Br)c2O)C1 (centres undefined)	?	9%	-15%	?	-8%	-7%	-20%
CCOC(=O)c1c(-c2ccc(C)o2)csc1NC(=O)CSc1nncs1	?	8%	-8%	1.8µM*	2%	?	·	RECQ1 conf=15%[114 µM];RECQ1 ADP FP=187%[91.9 µM]
N#Cc1c(/N=C/c2ccco2)oc(-c2ccccc2)c1-c1ccccc1	?	5%	4%	-11%	-3%	2%	·
CCOC(=O)c1ncc2[nH]c3cccc(OC(C)C)c3c2c1C	·	17%	·	i	-10%	-5%	·
CC(=O)N1CCN(c2ncnc3sc(-c4ccccc4)cc23)CC1	?	3%	·	-2%	15%	-7%	·
O=S(=O)(c1cccs1)N1CCN(c2nc(-c3cccs3)nc3ccccc23)CC1	·	-1%	·	·	·	·	·
CCCCCCOC1(c2ccccc2)OC(=O)c2ccccc21 (centres undefined)	0%	·	46%	40µM*	-8%	12%	-14%
SMILES	KDM4E inh	TDP1 inh	L3MBTL1 inh	RECQ1 inh-1	BLM helicase inh	APEX1 inh	RECQ1 inh-2	others
COc1ccc(O)c(C2Nc3ccccc3C(=O)N2Cc2ccccc2)c1 (centres undefined)	·	1%	·	·	·	·	·
O=c1c(-c2ccc(Cl)cc2)nc2cnc(N3CCOCC3)nc2n1C[C@H]1CCCO1	·	·	·	-2%	3%	13%	·
O=C(CSC(=S)N1CCCC1)c1cc(Br)cc(Br)c1O	?	2%	·	32µM*	-11%	2%	50µM*
O=C1c2ccccc2-c2onc3ccc(N4CCCC4)c1c23	18µM*	9%	?	14µM*	39%	20µM*	56µM*
NC(=O)C1CCN(c2nc(-c3cccc([N+](=O)[O-])c3)cs2)CC1	·	·	·	·	·	-8%	·
Nc1ccc(-c2nc3ccc(C(=O)O)cc3s2)cc1	?	79µM*	6%	?	-5%	?	-28%

Screening data from PubChem BioAssay.
